# From PubChem BioAssay (NCATS)
# A number with no mark means an inactive call. Inconclusive results are not listed. The source made the active and inactive calls. Unless noted, calls follow the shape of the dose curve; as a rule, active = well fitted curve in either direction with a large enough effect (not every such curve was filed as active); inconclusive = small, poorly fitted or top-dose-only effect, or another doubt; inactive = flat fitted curve, though single readings scatter.
# What was measured:
# [1] = AP1 Signaling Pathway (AID 357); details: ME-180 AP-1-bla reporter, EGF-induced, beta-lactamase ratio, 5 h; at 17.2 µM (top of the series) unless noted;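 also: ME-180 reporter cells stimulated with EGF at its EC50 level; % is scaled to controls: 0 for no effect and ±100 for the full control effect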
# Outline: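 Read-out was the 460nm/530nm emission ratio (excitation 405nm) after CCF4 loading for 2.5 hours at room temperature. Cells carried an AP-1-driven beta-lactamase reporter, were stimulated with EC50 EGF plus compound for 5 hours, and AC50 values came from titrations.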
# [2] = NFAT Signaling Pathway (AID 444); details: Jurkat NFAT-bla M1, carbachol, beta-lactamase ratio, 5 h; at 17.2 µM (top of the series) unless noted;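 also: carbachol stimulus at about its EC50 of 1 µM final; % is scaled to controls: 0 for no effect and ±100 for the full control effect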
# Outline: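 Read-out: CCF4 FRET ratio (460 nm/530 nm) after 1 h RT dye loading, used for %activity and AC50 from titration series. Cells: Jurkat NFAT-β-lactamase/M1 line, treated with compound plus 1 uM carbachol for 5 h, 37 °C.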
# [3] = Stat Signaling Pathway (AID 446); details: ME-180 SIE beta-lactamase reporter, IL-6 stimulated, 5 h; at 17.2 µM (top of the series) unless noted;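 also: ME-180 cervical cancer cells given 40 pM IL-6 alongside compound; SIE-controlled beta-lactamase reporter measured as 460/530 nm FRET emission ratio; % is scaled to controls: 0 for no effect and ±100 for the full control effect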
# Outline: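 Reporter line: ME-180 cervical carcinoma, SIE-beta-lactamase. Treatment: compound with 40 pM IL-6, 5 hrs, 37 C, in low-serum OPTI-MEM with 10 mM HEPES pH 7.3. Detection: 460/530 nm fluorescence.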
# [4] = biological target: Glucocorticoid receptor (Homo sapiens) (UniProt P04150); test: GR-GFP Redistribution (AID 450;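 active = compounds whose dose series gives a full or clear partial fitted curve of increased nuclear translocation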; also: potency is read from the fitted curve at half-maximal effect)
# Glucocorticoid receptor (Homo sapiens), sequence (P04150 whole entry, looked up, the tested form may be a part): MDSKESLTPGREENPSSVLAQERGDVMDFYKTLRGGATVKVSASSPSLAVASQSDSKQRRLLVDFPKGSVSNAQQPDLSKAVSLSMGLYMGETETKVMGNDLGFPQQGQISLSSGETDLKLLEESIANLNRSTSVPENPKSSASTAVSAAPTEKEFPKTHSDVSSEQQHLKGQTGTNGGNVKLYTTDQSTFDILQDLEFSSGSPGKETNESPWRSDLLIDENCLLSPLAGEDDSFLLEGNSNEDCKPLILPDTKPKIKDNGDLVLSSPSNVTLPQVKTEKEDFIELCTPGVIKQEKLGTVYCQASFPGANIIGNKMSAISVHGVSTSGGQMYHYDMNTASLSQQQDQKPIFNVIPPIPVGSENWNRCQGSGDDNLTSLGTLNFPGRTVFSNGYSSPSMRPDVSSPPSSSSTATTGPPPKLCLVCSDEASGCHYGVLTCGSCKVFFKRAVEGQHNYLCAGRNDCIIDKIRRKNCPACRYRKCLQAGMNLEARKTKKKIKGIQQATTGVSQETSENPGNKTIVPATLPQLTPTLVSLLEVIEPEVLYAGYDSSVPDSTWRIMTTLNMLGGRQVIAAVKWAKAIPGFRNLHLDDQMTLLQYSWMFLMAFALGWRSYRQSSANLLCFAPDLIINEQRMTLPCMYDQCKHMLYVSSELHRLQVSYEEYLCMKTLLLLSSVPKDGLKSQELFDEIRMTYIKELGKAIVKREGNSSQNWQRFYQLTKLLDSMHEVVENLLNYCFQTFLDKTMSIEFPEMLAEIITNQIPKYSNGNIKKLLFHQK
# [5] = qHTS Assay for Identification of Small Molecule Agonists for Hypoxia Response Element Signaling Pathway (AID 914; active = well fitted activation curve with a large enough effect in the signal ratio, with a control signal flat, not every such curve was filed as active; the % refers to the signal ratio; also: potency is read from the fitted curve at half-maximal effect; as to activation: % of control where 0% means no effect); details: ME-180 (cervical carcinoma) HRE-bla reporter, beta-lactamase ratio, CoCl2, 17 h; activation: stronger effect = higher value
# Outline: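 qHTS titration; ME-180 HRE-bla cells; EC50 CoCl2 co-treatment, 17 h at 37 degrees Celsius; CCF4 dye, ex 405nm, em 460nm and 530nm; %Activity from ratio; AC50.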
# [6] = biological target: Cytochrome P450 3A4 (Homo sapiens) (UniProt P08684); test: qHTS Assay for Activators of Cytochrome P450 3A4 (AID 885; active = well fitted curve in the direction sought with a large enough effect; an effect the other way counts as inactive or inconclusive; also: nearly all actives have a fitted effect of over 65% in size)
# Cytochrome P450 3A4 (Homo sapiens), sequence (P08684 whole entry, looked up): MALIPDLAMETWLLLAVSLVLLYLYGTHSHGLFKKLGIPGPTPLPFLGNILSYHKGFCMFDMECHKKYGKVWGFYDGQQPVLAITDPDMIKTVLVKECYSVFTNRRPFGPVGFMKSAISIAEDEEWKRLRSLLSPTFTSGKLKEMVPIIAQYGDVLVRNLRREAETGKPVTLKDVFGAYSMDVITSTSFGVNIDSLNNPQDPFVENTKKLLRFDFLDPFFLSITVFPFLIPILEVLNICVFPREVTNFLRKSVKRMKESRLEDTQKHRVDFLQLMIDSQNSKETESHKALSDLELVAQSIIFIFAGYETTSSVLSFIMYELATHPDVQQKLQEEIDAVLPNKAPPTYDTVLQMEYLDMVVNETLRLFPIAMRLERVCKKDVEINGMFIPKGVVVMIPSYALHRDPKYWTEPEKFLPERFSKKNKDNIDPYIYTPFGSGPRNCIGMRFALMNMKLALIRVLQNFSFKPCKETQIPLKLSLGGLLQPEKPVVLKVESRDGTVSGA
# Outline: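 Signal was normalized against complete inhibition by 57 uM ketoconazole. The reaction used 20nM CYP3A4 with 25uM Luciferin-PPXE, 10-min compound preincubation and a 60-min NADPH-supported step at RT.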
# [7] = biological target: DNA dC->dU-editing enzyme APOBEC-3G (Homo sapiens) (UniProt Q9HC16); test: qHTS for inhibitors of Vif-A3G interactions: Validation (AID 588379; active = well fitted curve in the direction sought with a large enough effect; an effect the other way counts as inactive or inconclusive; also: 0% is about no effect)
# DNA dC->dU-editing enzyme APOBEC-3G (Homo sapiens), sequence (Q9HC16 whole entry, looked up): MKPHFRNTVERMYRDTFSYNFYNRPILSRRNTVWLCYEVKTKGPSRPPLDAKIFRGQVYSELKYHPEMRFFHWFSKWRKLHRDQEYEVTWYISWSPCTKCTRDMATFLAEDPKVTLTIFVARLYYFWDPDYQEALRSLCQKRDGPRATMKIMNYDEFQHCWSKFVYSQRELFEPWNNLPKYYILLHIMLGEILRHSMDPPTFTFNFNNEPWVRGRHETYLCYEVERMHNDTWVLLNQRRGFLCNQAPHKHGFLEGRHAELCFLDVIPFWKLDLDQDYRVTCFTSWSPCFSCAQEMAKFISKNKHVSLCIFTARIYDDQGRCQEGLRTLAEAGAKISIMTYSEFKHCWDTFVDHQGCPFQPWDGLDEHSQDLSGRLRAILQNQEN
# Outline: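 HeLa cells stably expressing Vif and A3G-eYFP, 700 cells/well, incubated overnight at 37 deg C, then exposed to compound overnight at 37 deg C. Inhibition of Vif-mediated degradation read as increased yellow fluorescence (Ex 488/Em 500-530) by laser-scanning cytometry.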
# [8] = biological target: Glucocorticoid receptor (Homo sapiens) (UniProt P04150); test: GR-EFC Redistribution (AID 451; calls by dose curve; also: potency is read from the fitted curve at half-maximal effect); details: CHO-K1 GR-EFC translocation, beta-gal luminescence, 2 h
# Outline: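 Translocation of GR-ED fusion to nuclear EA restores b-gal, read by luminescence after 1 h room-temperature detection. Engineered CHO-K1 biosensor cells, 1,000/well, exposed 2 h at 37 C to titrations up to 46 uM final.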
# [9] = biological target: Mitogen-activated protein kinase 10 (Mus musculus) (UniProt Q61831); test: JNK3 AlphaScreen Assay (AID 530);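 also: kinase came from lysate of stimulated human HepG2 cells; signal reports phosphorylation of biotinylated GST-cJun 1-79 at Ser73 with 10 µM ATP; % is scaled to controls: 0 for no effect and ±100 for the full control effect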
# Outline: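 Room-temperature AlphaScreen kinase assay; pre-activated HepG2 lysate as JNK3 source, biotin-GST-cJun(1-79) substrate, 10 uM ATP, compound 15 min preincubation.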
# [10] = biological target: 3',5'-cyclic-AMP phosphodiesterase 4B (Homo sapiens) (UniProt Q07343); test: qHTS Assay for Inhibitors of PDE-IV (AID 607; active = well fitted activation curve with a large enough effect in the main read-out, with a control signal flat, not every such curve was filed as active; also: % of control where 0% means no effect)
# 3',5'-cyclic-AMP phosphodiesterase 4B (Homo sapiens), sequence (Q07343 whole entry, looked up): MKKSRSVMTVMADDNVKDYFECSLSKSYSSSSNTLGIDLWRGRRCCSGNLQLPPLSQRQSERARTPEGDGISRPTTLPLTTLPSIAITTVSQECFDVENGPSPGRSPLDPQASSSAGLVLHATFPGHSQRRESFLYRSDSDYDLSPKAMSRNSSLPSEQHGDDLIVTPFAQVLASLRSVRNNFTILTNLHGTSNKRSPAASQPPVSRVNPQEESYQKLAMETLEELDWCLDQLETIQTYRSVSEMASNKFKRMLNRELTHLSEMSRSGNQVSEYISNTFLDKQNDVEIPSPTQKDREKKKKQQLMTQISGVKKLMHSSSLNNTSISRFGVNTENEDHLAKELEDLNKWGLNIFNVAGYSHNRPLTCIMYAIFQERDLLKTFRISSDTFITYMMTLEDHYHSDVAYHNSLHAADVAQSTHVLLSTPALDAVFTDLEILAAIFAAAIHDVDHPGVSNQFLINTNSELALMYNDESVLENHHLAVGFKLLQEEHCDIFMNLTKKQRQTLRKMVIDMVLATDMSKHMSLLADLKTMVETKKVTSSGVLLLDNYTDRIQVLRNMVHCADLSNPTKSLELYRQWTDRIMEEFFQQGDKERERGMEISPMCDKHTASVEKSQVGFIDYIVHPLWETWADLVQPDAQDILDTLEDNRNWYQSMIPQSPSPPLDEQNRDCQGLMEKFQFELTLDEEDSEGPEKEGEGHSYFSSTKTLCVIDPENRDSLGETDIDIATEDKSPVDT
# Outline: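 Cell-based read-out of cAMP via a modified cyclic nucleotide-gated channel and membrane potential dye (535/590 nm) in HEK293 cells expressing PDE4 endogenously. Compounds tested up to 22.9 uM final; 100 uM RO 20-1724 reference.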
# [11] = qHTS Assay for Identification of Small Molecule Agonists for Thrombopoietin (TPO) Signaling Pathway (AID 917; active = well fitted curve in the direction sought with a large enough effect; an effect the other way counts as inactive or inconclusive; also: % is scaled to controls: 0 for no effect and ±100 for the full control effect)
# Outline: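 Murine Ba/F3 cells stably expressing human TPO receptor and a Glycoprotein IIb promoter–luciferase reporter were IL-3-starved overnight, then treated with compounds plus TPO (26 pM final, its EC50) for 24 hrs at 37 C; luminescence was read.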
# [12] = biological target: Pyruvate kinase (Leishmania mexicana) (UniProt Q27686); test: qHTS Validation Assay for Inhibitors of Leishmania Mexicana Pyruvate Kinase (AID 945; active = well fitted curve in the direction sought with a large enough effect; an effect the other way counts as inactive or inconclusive;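 also: 0% = DMSO only neutral control wells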)
# Pyruvate kinase (Leishmania mexicana), sequence (Q27686 2-499 E452W): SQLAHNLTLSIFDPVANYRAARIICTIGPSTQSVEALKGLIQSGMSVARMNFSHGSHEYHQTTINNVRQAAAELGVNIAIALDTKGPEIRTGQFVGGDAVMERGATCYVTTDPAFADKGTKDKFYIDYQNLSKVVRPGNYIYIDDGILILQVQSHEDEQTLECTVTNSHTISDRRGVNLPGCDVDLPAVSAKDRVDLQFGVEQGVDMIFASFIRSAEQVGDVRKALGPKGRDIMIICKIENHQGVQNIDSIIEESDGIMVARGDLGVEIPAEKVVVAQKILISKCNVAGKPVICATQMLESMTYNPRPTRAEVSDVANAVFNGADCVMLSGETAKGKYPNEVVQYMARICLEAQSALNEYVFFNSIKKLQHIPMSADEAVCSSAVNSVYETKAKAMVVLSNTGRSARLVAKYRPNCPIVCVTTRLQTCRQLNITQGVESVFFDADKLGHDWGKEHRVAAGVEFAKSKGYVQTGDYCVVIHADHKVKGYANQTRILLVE
# Outline: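 Read-out: luminescence from PKLight stop/detection reagent, data normalized to DMSO. Reaction: 0.2 nM E451W LmPYK, 0.5 mM PEP, 0.1 mM ADP, pH 7.2, 1 h room temperature.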
# [13] = biological target: Pyruvate kinase PKM (Homo sapiens) (UniProt P14618); test: qHTS Assay for Activators of Human Muscle Pyruvate Kinase (AID 954; active = well fitted curve in the direction sought with a large enough effect, not every such curve was filed as active;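 also: 0% = uninhibited enzyme and -100% = no enzyme or full thiadiazolimine inhibition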)
# Pyruvate kinase PKM (Homo sapiens), sequence (P14618 whole entry, looked up): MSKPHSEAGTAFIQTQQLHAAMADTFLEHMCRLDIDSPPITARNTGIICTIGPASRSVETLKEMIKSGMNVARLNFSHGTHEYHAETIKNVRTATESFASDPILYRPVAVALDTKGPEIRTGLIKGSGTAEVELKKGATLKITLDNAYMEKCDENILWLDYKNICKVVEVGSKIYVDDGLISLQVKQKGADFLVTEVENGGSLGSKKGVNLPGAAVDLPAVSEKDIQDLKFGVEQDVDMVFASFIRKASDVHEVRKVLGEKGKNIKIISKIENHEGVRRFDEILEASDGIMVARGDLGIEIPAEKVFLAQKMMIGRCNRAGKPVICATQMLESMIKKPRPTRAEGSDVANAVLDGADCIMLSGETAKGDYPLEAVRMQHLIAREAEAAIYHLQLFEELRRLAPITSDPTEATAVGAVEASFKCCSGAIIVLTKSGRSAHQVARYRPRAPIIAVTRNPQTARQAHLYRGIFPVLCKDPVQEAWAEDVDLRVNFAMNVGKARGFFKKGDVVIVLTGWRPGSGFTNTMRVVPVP
# Outline: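 Human PKM2 activity is measured as ATP generation, detected by luciferase-coupled luminescence. The enzyme (0.1 nM) acts on 0.5 mM PEP and 0.1 mM ADP for 1 h at ambient temperature; data are normalized to uninhibited and full-inhibition wells.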
# [14] = biological target: Alpha-galactosidase A (Homo sapiens) (UniProt P06280); test: Counterscreen for Glucocerebrosidase Inhibitors: qHTS Assay for Human alpha-Galactosidase at pH 4.5 (AID 992; active = well fitted curve in the direction sought with a large enough effect; an effect the other way counts as inactive or inconclusive; also: 0% is about no effect)
# Alpha-galactosidase A (Homo sapiens), sequence (P06280 whole entry, looked up): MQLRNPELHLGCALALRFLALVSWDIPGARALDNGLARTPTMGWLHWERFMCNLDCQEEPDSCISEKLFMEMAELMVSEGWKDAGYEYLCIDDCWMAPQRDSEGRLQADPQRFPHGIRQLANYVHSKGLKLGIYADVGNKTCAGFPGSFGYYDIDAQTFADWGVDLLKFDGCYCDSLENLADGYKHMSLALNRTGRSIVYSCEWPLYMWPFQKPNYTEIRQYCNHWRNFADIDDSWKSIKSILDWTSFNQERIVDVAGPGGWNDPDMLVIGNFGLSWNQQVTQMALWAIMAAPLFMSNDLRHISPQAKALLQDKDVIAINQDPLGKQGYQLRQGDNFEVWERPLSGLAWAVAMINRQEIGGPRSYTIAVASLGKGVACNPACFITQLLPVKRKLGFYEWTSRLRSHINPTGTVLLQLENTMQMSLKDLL
# Outline: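 Quantitative HTS: compounds tested from 0.7 nM up to 77 uM against 2 nM enzyme with 80 uM 4-MU alpha-D-galactopyranoside. The 20 min room-temperature reaction is stopped with 1M NaOH/1M glycine, pH 10.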
# [15] = biological target: alpha-glucosidase (Oryza sativa, rice) (UniProt Q653V4); test: Counterscreen for Glucocerebrosidase Inhibitors: qHTS Assay for Rice alpha-Glucosidase at pH 5.0 (AID 997; active = well fitted curve in the direction sought with a large enough effect; an effect the other way counts as inactive or inconclusive;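 also: 0% = full activity with enzyme and -100% = basal without enzyme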)
# Outline: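 Rice alpha-glucosidase (4 nM final) with 400 uM 4-methylumbelliferyl-alpha-D-glucopyranoside in citrate buffer pH 5.0, 20 min at room temperature, stopped at pH 10; fluorescence 365/440 nm, compounds 0.7 nM–77 uM, AC50 from Hill fits.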
# [16] = biological target: Guanine nucleotide-binding protein G(i) subunit alpha-1 (Homo sapiens) (UniProt P63096); test: qHTS Assay for Inhibitors of RGS12 GoLoco Motif Activity (Green Fluorophore) (AID 879; active = well fitted curve in the direction sought with a large enough effect; an effect the other way counts as inactive or inconclusive;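 also: 0% = labeled peptide with Gαi1 and full inhibition = labeled peptide alone without protein; negative values mean loss of peptide binding seen as reduced polarization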)
# Guanine nucleotide-binding protein G(i) subunit alpha-1 (Homo sapiens), sequence (P63096 whole entry, looked up): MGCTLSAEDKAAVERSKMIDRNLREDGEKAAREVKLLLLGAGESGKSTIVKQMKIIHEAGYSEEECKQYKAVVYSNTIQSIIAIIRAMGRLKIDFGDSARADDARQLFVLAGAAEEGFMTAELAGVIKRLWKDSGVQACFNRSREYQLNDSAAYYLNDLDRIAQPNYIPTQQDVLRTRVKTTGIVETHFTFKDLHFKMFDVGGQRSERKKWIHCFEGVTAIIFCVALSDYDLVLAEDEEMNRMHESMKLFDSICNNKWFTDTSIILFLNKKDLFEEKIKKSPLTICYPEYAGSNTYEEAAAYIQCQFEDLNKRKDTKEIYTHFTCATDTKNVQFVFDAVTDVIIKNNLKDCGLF
# Outline: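 Fluorescence polarization assay: 50 nM Gαi1 with 10 nM FITC-labeled RGS12 GoLoco peptide in 10 mM Tris pH 7.5, 150 mM NaCl, 0.1 mM GDP, 0.05% NP40, 10 min at room temperature with compound.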
# [17] = biological target: Tyrosyl-DNA phosphodiesterase 1 (Homo sapiens) (UniProt Q9NUW8); test: Confirmation Assay for Inhibitors of Tyrosyl-DNA Phosphodiesterase (TDP1) (AID 489007; active = well fitted curve in the direction sought with a large enough effect; an effect the other way counts as inactive or inconclusive; also: potency is read from the fitted curve at half-maximal effect; nearly all actives have a fitted effect of over 40% in size); details: recombinant human TDP1 enzymatic activity, dose-response
# Tyrosyl-DNA phosphodiesterase 1 (Homo sapiens), sequence (Q9NUW8 whole entry, looked up): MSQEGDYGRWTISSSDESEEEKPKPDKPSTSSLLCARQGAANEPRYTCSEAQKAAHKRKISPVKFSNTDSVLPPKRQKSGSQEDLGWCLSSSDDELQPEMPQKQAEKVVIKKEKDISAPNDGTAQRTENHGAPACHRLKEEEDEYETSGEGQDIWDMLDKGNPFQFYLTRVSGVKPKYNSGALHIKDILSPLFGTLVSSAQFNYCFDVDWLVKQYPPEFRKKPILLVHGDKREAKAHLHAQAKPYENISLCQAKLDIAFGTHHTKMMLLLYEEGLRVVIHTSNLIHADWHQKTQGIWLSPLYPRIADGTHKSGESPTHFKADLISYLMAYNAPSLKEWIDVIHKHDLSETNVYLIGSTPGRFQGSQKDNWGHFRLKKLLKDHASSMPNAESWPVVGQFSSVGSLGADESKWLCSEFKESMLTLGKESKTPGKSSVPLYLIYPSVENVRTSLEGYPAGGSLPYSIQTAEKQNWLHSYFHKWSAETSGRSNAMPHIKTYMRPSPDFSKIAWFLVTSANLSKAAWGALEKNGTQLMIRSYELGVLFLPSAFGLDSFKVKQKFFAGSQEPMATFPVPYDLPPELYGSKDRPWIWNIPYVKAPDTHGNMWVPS
# Outline: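 Confirmation of primary-screen follow-ups in a qHTS format. Substrate cleavage by Tdp1 (1 nM) of a 3'-phosphotyrosine-FITC, 5'-biotin oligo (15 nM) was monitored as decreased AlphaScreen signal after a 5 min room-temperature reaction.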
structure (smiles),measurement,setting,value
CCOC(=O)c1c(CNCCN(CC)CC)n(C)c2cc(Br)c(OC)cc12,"activity change, negative = inhibition",[1],5.94%
same,"activity change, negative = inhibition",[2],5.36%
same,"activity, negative = inhibition",[3],-6.2%
same,Potency,[4],> 20.6 µM
same,activation,[5],-9.75%
Cc1ccc(S(=O)(=O)N(CC(O)CN2CCOCC2)c2cc(Cl)ccc2Cl)cc1 (stereo not given),"activity change, negative = inhibition",[1],0.294%
same,"activity change, negative = inhibition",[2],-11%
same,"activity, negative = inhibition",[3],-1.96%
same,Potency,[4],> 20.6 µM
same,activation,[5],11.1%
COC1=CC(=O)CC(C)C12Oc1c(Cl)c(OC)cc(OC)c1C2=O (stereo not given),"activity change, negative = inhibition",[1],-16.1%
same,"activity change, negative = inhibition",[2],-12.3%
same,"activity, negative = inhibition",[3],4.38%
same,Potency,[4],> 20.6 µM
same,Potency,[6],inactive
same,outcome,[7],inactive
O=C(NC1CCCCC1)Nn1c(-c2ccccc2)nc2ccccc2c1=O,"activity change, negative = inhibition",[1],-2.78%
same,"activity change, negative = inhibition",[2],-2.06%
same,"activity, negative = inhibition",[3],13.2%
same,Potency,[4],> 20.6 µM
same,activation,[5],1.48%
COC(=O)c1[nH]c(C)c(/C(O)=C2\C(=O)C(=O)N(CCN3CCOCC3)C2c2ccccc2OC)c1C (stereo not given),"activity change, negative = inhibition",[1],3.47%
same,"activity change, negative = inhibition",[2],17.3%
same,"activity, negative = inhibition",[3],-6.01%
same,Potency,[4],> 20.6 µM
same,activation,[5],0.0679%
CCCSc1nc(C)c(CC(=O)O)c(=O)[nH]1,"activity change, negative = inhibition",[1],-6.75%
same,"activity change, negative = inhibition",[2],13%
same,"activity, negative = inhibition",[3],-1.03%
same,Potency,[4],> 20.6 µM
same,activation,[5],11%
O=C(c1ccc(=O)oc1)N1CCN(C(c2ccccc2)c2ccccc2)CC1,"activity change, negative = inhibition",[1],26.4%
same,"activity change, negative = inhibition",[2],-101% (active)
same,"activity, negative = inhibition",[3],-15.5%
same,Potency,[4],> 20.6 µM
same,activation,[5],9.9%
COc1cc(NC2=CC(=O)CC(C)(C)C2)cc(OC)c1OC,"activity change, negative = inhibition",[1],7.47%
same,"activity change, negative = inhibition",[2],-11.1%
same,"activity, negative = inhibition",[3],15.1%
same,Potency,[4],> 20.6 µM
same,activation,[5],-12.9%
COc1ccc(CNC(=O)c2c(C)cc(=O)oc2C)cc1OC,"activity change, negative = inhibition",[1],13.7%
same,"activity change, negative = inhibition",[2],13.8%
same,"activity, negative = inhibition",[3],9.9%
same,Potency,[4],> 20.6 µM
same,activation,[5],12.6%
CSc1nc(C)c2c(c1C#N)CCCC2,"activity change, negative = inhibition",[1],-16.1%
same,"activity change, negative = inhibition",[2],-18.1%
same,"activity, negative = inhibition",[3],16.1%
same,Potency,[4],> 20.6 µM
same,activation,[5],-4.49%
Cc1sc(-n2c(C)ccc2C)c(C#N)c1C,"activity change, negative = inhibition",[1],-5.35%
same,"activity change, negative = inhibition",[2],-9.11%
same,"activity, negative = inhibition",[3],0.959%
same,Potency,[4],> 20.6 µM
same,activation,[5],5.91%
C=C(C)CN(CC)CCC(=O)Nc1ccc(OC)cc1OC,"activity change, negative = inhibition",[1],-7.43%
same,"activity change, negative = inhibition",[2],3.18%
same,"activity, negative = inhibition",[3],6.14%
same,Potency,[4],> 20.6 µM
same,activation,[5],-8.71%
NCCC[C@@](N)(C(=O)O)C(F)F,"activity change, negative = inhibition",[1],6.84% [at 38 µM]
same,"activity change, negative = inhibition",[2],-7.76% [at 38 µM]
same,"activity, negative = inhibition",[3],2.8% [at 38 µM]
same,Potency,[4],> 46 µM
same,Potency,[8],> 46 µM
same,Potency,[9],inactive
same,Potency,[10],inactive
same,Potency,[11],inactive
same,Potency,[12],inactive
same,outcome,[13],inactive
same,outcome,[14],inactive
Cc1cc(OCC(=O)Nn2cnnc2)ccc1Br,"activity change, negative = inhibition",[1],11.6%
same,"activity change, negative = inhibition",[2],-7.1%
same,"activity, negative = inhibition",[3],4.67%
same,Potency,[4],> 20.6 µM
same,activation,[5],8.36%
O=C(NC1(C(F)(F)F)C(=O)Nc2c1c(=O)[nH]c(=O)n2Cc1ccco1)C1CCCCC1 (stereo not given),"activity change, negative = inhibition",[1],-8.35%
same,"activity change, negative = inhibition",[2],-10.2%
same,"activity, negative = inhibition",[3],-2.02%
same,Potency,[4],> 20.6 µM
same,activation,[5],-5.1%
O=C(NC1CCS(=O)(=O)C1)c1c(NC(=O)C2COc3ccccc3O2)sc2c1CCCC2 (stereo not given),"activity change, negative = inhibition",[1],-20.8%
same,"activity change, negative = inhibition",[2],-18.5%
same,"activity, negative = inhibition",[3],-9.79%
same,Potency,[4],> 20.6 µM
same,Potency,[5],5.01 µM (active)
Cn1c(=O)c2c(nc(/C=C\c3cccc(Cl)c3)n2C)n(C)c1=O,"activity change, negative = inhibition",[1],7.2% [at 38 µM]
same,"activity change, negative = inhibition",[2],-6.69% [at 38 µM]
same,"activity, negative = inhibition",[3],-14.4% [at 38 µM]
same,Potency,[4],> 46 µM
same,Potency,[8],> 46 µM
same,Potency,[9],inactive
same,Potency,[10],inactive
same,Potency,[11],inactive
same,Potency,[12],inactive
same,outcome,[13],inactive
same,outcome,[14],inactive
same,outcome,[15],inactive
CC(=O)S[C@@H]1CC2=CC(=O)CC[C@@]2(C)[C@H]2CC[C@]3(C)[C@H](CC[C@@]34CCC(=O)O4)[C@H]12,"activity change, negative = inhibition",[1],19.8% [at 38 µM]
same,"activity change, negative = inhibition",[2],-10% [at 38 µM]
same,"activity, negative = inhibition",[3],-9.34% [at 38 µM]
same,Potency,[4],1.4 µM (active)
same,Potency,[8],> 46 µM
same,Potency,[10],inactive
same,outcome,[16],inactive
same,Potency,[11],inactive
same,Potency,[12],inactive
same,outcome,[13],inactive
same,outcome,[14],inactive
Cc1ccc(C)n1Cc1ccc(C(=O)O)cc1,"activity change, negative = inhibition",[1],2.78%
same,"activity change, negative = inhibition",[2],-7.86%
same,"activity, negative = inhibition",[3],6%
same,Potency,[4],> 20.6 µM
same,Potency,[17],1.41 µM (active)
